In the library only some 0.86% were active in any assay of this set; here they are far more common.
TLR4 MyD88 comp: inhibitors of human TLR4-MyD88 binding; inhibition, % at 8.4 µM; O00206+Q99836; HeLa CL3-4 TLR4/MyD88 BLA complementation, FRET ratio; hit rate 0.18% among 200,000; in the data active = inhibition above about 25%;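 also: 0% = vehicle and 100% = reference inhibitor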
TLR9-MyD88 inh: TLR9-MyD88 interaction inhibition; Q9NR96+Q99836; CHO BLA complementation TLR9-MyD88, CCF4 FRET ratio; inhibition, % at 4.98 µM; hit rate 0.21% among 340,000;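 active = inhibition above the mean over all tested compounds plus 3 SD, cut at about 21% in these data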;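 also: 0% = DMSO only wells and 100% = clavulanate BLA inhibitor control wells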
IDE inh: cellular human IDE inhibition. HEK cells, FAbetaB cleavage, fluorescence polarization. P14735. hit rate 0.41% among 320,000. inhibition, % at 5.59 µM;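 active = percent inhibition above the average of all tested compounds plus 3 SD, set per screening campaign, cut at about 16% in these data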;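 also: IDE supplied by intact live HEK cells; FP after avidin binding of uncleaved biotin substrate so inhibition keeps polarization high; 0% = DMSO wells and 100% = 60 µM reference IDE inhibitor Ii1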
IDE act: boosts human insulin-degrading enzyme activity in HEK cells | P14735 | FAbeta-B cleavage, fluorescence polarization; 0% vehicle, 100% cell-free pure enzyme wells | activation, % at 5.96 µM | hit rate 0.073% among 340,000 | AID 493087;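 active = activation above the mean of all tested compounds plus 3 SD, set per screening campaign, cut at about 17% in these data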
NOD2 RIPK2 PPI: NOD2-RIPK2 protein interaction inhibition; hit rate 0.38% among 360,000; inhibition, % at 4.98 µM; AID 624267; CHO BLA complementation NOD2-RIPK2, CCF4 ratio; in the data active = inhibition above about 21%;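 also: 0% = vehicle only and 100% = reference blocker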
TLR4-MyD88 conf: confirmation of human TLR4-MyD88 binding inhibitors; shares compounds with TLR4 MyD88 comp; HeLa CL3-4 BLA complementation, CCF4 FRET ratio; inhibition, % at 8.4 µM; hit rate 50% among 350;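 active = mean inhibition across three repeat runs above about 25% carried over from the earlier screen, limit read from the data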;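 also: plate controls were DMSO only for no effect and clavulanic acid blocking BLA at full dose for full effect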
BLA inh HeLa: beta-lactamase inhibition flagged in TLR4-MyD88 counter-screen; shares compounds with TLR4 MyD88 comp; AID 1237; inhibition, % at 8.4 µM; hit rate 63% among 350; HeLa BLA reporter, CCF4 FRET ratio;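 active = mean inhibition over three repeats above about 26% taken from the earlier screen, limit read from the data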;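 also: HeLa cells stably expressing beta-lactamase reporter as counterscreen for TLR4-MyD88 inhibitors; 0% = DMSO and 100% = clavulanic acid full inhibition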
Active calls of the source: *; x = no result given.

SMILES	TLR4 MyD88 comp	TLR9-MyD88 inh	IDE inh	IDE act	NOD2 RIPK2 PPI	others
O=C(CNC(=O)c1ccc(Cl)cc1)NNc1c(F)c(F)cc(F)c1F	x	0	7	0	-7
CCCOC(=O)c1ccc(S(N)(=O)=O)o1	27*	0	2	2	-3	TLR4-MyD88 conf=-8;BLA inh HeLa=1
NC(CO)c1cn([C@@H](CCC(=O)O)C(=O)N2CCNCC2)nn1 (stereo partly drawn)	6	-7	1	22*	-13
O=C(c1cnn(C(=O)c2ccco2)c1)c1cc(F)ccc1O	x	-3	2	27*	6
CC(C)COc1ccc(C(=O)N/N=C/c2ccoc2)cc1	x	-20	-3	9	-7
N#Cc1cccc(NC(=O)CSc2ccc3c4c(cccc24)C(=O)c2ccccc2-3)c1	54*	20	16	-12	13	TLR4-MyD88 conf=36*;BLA inh HeLa=65*
N#Cc1cccc(NC(=O)CSc2ccccc2)c1	-18	4	6	2	-11
CCCCn1nc(-c2ccccc2)c2nc3ccccc3nc21	49*	x	1	x	x	TLR4-MyD88 conf=47*;BLA inh HeLa=50*
CCCCCC(=O)N1C[C@H](O)[C@@H](n2cc(-c3ccc(F)cc3)nn2)C[C@@H]1c1ccc(Cl)cc1	x	-2	x	x	4
Cn1c(=O)c([N+](=O)[O-])c(-n2ccnc2)c2ccccc21	25*	4	-2	0	5	TLR4-MyD88 conf=-5;BLA inh HeLa=-13
CCOC(=O)c1c2ccc(OCC(=O)N/N=C/c3ccc(Cl)cc3)cc2n2ccccc12	52*	x	x	x	x	TLR4-MyD88 conf=54*;BLA inh HeLa=34*
CC(=O)C1=NN(c2ccccc2)C(c2cccs2)N1c1ccccc1 (stereo not drawn)	27*	x	12	x	x	TLR4-MyD88 conf=5;BLA inh HeLa=14
CN=C1S/C(=C\c2cn(C(C)=O)nc2-c2ccccc2)C(=O)N1C	-6	x	x	x	x
CCN(CC)c1ccc(/C=C(\C#N)C(=O)NCc2ccccc2)cc1	-1	2	23*	-17	20
CC(=O)c1cc(C)c(OC(=O)c2ccccc2)c(C)c1	x	9	x	4	1
CCOC(=O)c1ccc(N2C(=O)c3n[nH]c(-c4ccco4)c3C2c2ccc([N+](=O)[O-])cc2)cc1 (stereo not drawn)	-4	-6	15	-3	-5
CCCC1Cc2nc(N3CCCCC3)c(C#N)cc2CO1 (stereo not drawn)	26*	5	0	-8	-3	TLR4-MyD88 conf=-11;BLA inh HeLa=6
O=C(CN1C(=O)C2CC=CCC2C1=O)Nc1ccc(Br)cc1 (stereo not drawn)	x	4	1	4	3
Clc1ncnc2c1oc1ccccc12	33*	-9	-1	-4	-11	TLR4-MyD88 conf=37*;BLA inh HeLa=15
CCOc1cc(/C=C2\C(=O)N(c3cccc(C(F)(F)F)c3)C(=O)c3ccccc32)ccc1O	14	11	-3	0	-3
CCCCCCNC(=O)C(C#N)c1nc2ccccc2nc1N1CCCC1 (stereo not drawn)	38*	5	-2	-7	-15	TLR4-MyD88 conf=29*;BLA inh HeLa=1
COc1c(C(=O)Nc2ccc3[nH]c(=O)[nH]c3c2)cc2ccccc2c1Br	2	4	-3	20*	17
Cc1ccc(NC(=O)OC(C)CNC(=O)Oc2cccc(C)c2)cc1 (stereo not drawn)	-7	0	10	1	-15
O=C(Nc1ccc2oc(-c3cccnc3)nc2c1)c1ccc([N+](=O)[O-])o1	30*	4	x	3	0	TLR4-MyD88 conf=16;BLA inh HeLa=8
N#CC1CC(c2ccc([N+](=O)[O-])cc2)=NN1c1ccc([N+](=O)[O-])cc1 (stereo not drawn)	56*	16	1	-5	7	TLR4-MyD88 conf=56*;BLA inh HeLa=83*
SMILES	TLR4 MyD88 comp	TLR9-MyD88 inh	IDE inh	IDE act	NOD2 RIPK2 PPI	others
O=C(Nc1ccc2oc(-c3cccnc3)nc2c1)c1ccc(Br)o1	-6	-6	0	-1	4
CCc1ccc(-c2ccc(SCc3ccccn3)nn2)cc1	-8	-9	-2	-3	-9
NS(=O)(=O)c1cccc(NC(=O)COC(=O)/C=C/c2nc3ccccc3s2)c1	x	-2	-1	-3	-2
N#Cc1sc2nc(-c3cccs3)cc(-c3ccc(F)cc3)c2c1N	26*	26*	-3	2	12	TLR4-MyD88 conf=39*;BLA inh HeLa=63*
CC(C)c1nnc(NC(=O)c2nc(S(=O)(=O)Cc3ccccc3F)ncc2Cl)s1	x	x	0	x	x
Cc1cccc2cc(C#N)c(NCCNC(=O)NC3CCCCC3)nc12	25*	-2	1	7	-10	TLR4-MyD88 conf=-11;BLA inh HeLa=-3
CN(C)CCNc1ncnc2c1sc1nc(-c3ccccc3)c3c(c12)CCCC3	x	-6	1	32*	2
Cc1ccc(C)c(NC(=S)N(C)CCc2ccccn2)c1	-6	-10	-2	0	-5
O=C(OCC(=O)N1CCN(C(=O)c2ccco2)CC1)c1ccccc1OCc1ccccc1	-15	-8	3	-2	-5
COc1ccccc1C1C(C(C)=O)=C(O)C(=O)N1CCc1ccccc1 (stereo not drawn)	0	4	-5	5	-6
O=C1Cc2ccccc2C(=O)N1c1cccc(Cl)c1	x	11	6	3	-1
Cc1ccc(C(=O)c2cn[nH]c2-c2cc(Cl)ccc2O)cc1	-9	12	-5	2	3
Cc1noc(C)c1COC(=O)c1cnc(Cl)c(Cl)c1	26*	-2	-3	3	-9	TLR4-MyD88 conf=19;BLA inh HeLa=5
COc1cc(/C=C2\SC(=S)N(c3cccnc3)C2=O)ccc1O	x	-2	45*	-90	-5
CN(C)CCCN(C(=O)COc1ccc(Cl)cc1)c1nc2ccc(F)cc2s1	4	6	8	18*	7
COc1ccc(OC)c(NC(=O)c2nnn(CCc3ccccc3)c2N)c1	10	-11	-3	7	2
O=C(Nc1ccc(-c2nc3ccccc3o2)cc1)c1ccc2c(c1)OCO2	0	6	-4	18*	11
Brc1ccc(OCc2ccccc2)c(CNCc2ccncc2)c1	-6	-7	11	-17	5
N#Cc1ccc(-c2ccccc2)nc1SCC(=O)c1cc2ccccc2oc1=O	-1	8	2	-6	8
Cc1cccc(Sc2nc(-c3ccccc3)ncc2C(=O)O)c1	-7	-1	-2	0	4
CC(=O)c1sc2nc(-c3cccs3)cc(C(F)(F)F)c2c1N	30*	8	3	-14	-2	TLR4-MyD88 conf=13;BLA inh HeLa=25
